Results reported in article PMC5540273 (PLoS ONE, 2017).

Tests used:
Settings in all cases: concentration: 1 μM, replicates: in singlicate; n = 1
[1] = test system: EPHB6
[2] = test system: ERBB2
[3] = test system: ERBB3
[4] = test system: ERBB4
[5] = test system: T1, ERK1
T1 construct: gene MAPK3

[6] = test system: T2, ERK2
T2 construct: gene MAPK1

[7] = test system: T3, ERK3
T3 construct: gene MAPK6

[8] = test system: T4, ERK4
T4 construct: gene MAPK4

[9] = test system: T5, ERK5
T5 construct: gene MAPK7

[10] = test system: T6, ERK8
T6 construct: gene MAPK15

[11] = test system: ERN1
[12] = test system: T7, FAK
T7 construct: gene PTK2

[13] = test system: FER
[14] = test system: FES
[15] = test system: FGFR1
[16] = test system: FGFR2
[17] = test system: FGFR3
[18] = test system: FGFR4
[19] = test system: FGR
[20] = test system: FLT1
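Note: KINOMEscan kinase panel screen.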

| SMILES | %Inh [1] | %Inh [2] | %Inh [3] | %Inh [4] | %Inh [5] | %Inh [6] | %Inh [7] | %Inh [8] | %Inh [9] | %Inh [10] | %Inh [11] | %Inh [12] | %Inh [13] | %Inh [14] | %Inh [15] | %Inh [16] | %Inh [17] | %Inh [18] | %Inh [19] | %Inh [20] |
| --- | --- | --- | --- | --- | --- | --- | --- | --- | --- | --- | --- | --- | --- | --- | --- | --- | --- | --- | --- | --- |
| COc1ccc(Nc2nccc(N3CCC(NC(=O)Nc4cc(C)ccc4C)C3)n2)cc1 (centres unmarked) [GSK1379741] | 0% | 6% | 0% | 52% | 0% | 0% | 0% | 1% | 0% | 0% | 0% | 0% | 0% | 0% | 0% | 0% | 0% | 0% | 5% | 16% |
| O=C(Nc1cccc(-c2nn3ncccc3c2-c2ccnc(Nc3cccc(C(F)(F)F)c3)n2)c1)c1c(F)cccc1F [GSK299495] | 30% | 92.1% | 56% | 98.4% | 0% | 0% | 7% | 18% | 0% | 0% | 15% | 0% | 24% | 0% | 0% | 0% | 0% | 0% | 95.5% | 91.5% |
| CC(C)Oc1ccc2c(-c3ccnc(Nc4ccc(N5CCN(C)CC5)cc4)n3)cnn2n1 [GW696155] | 70% | 53% | 14% | 39% | 0% | 0% | 92.1% | 47% | 45% | 98% | 62% | 0% | 22% | 15% | 15% | 1% | 12% | 0% | 57% | 59% |
| NS(=O)(=O)c1cccc(-c2ccc3nccc(-c4cccc(S(N)(=O)=O)c4)c3c2)c1 [GW867253] | 0% | 11% | 0% | 7% | 0% | 0% | 0% | 0% | 0% | 1% | 39% | 0% | 0% | 0% | 11% | 0% | 0% | 0% | 0% | 0% |
| C[C@@H](Oc1cc(-n2cnc3ccc(NC(=O)NC(C)(C)C)cc32)sc1C(N)=O)c1ccccc1Cl [GSK346294] | 21% | 15% | 22% | 0% | 0% | 0% | 7% | 19% | 0% | 0% | 13% | 0% | 43% | 0% | 13% | 0% | 30% | 14% | 8% | 46% |
| Cc1nnc(-c2ccc3ncc(-c4ccc(S(C)=O)cc4)n3c2)o1 (centres unmarked) | 13% | 65% | 3% | 0% | 0% | 0% | 0% | 0% | 0% | 0% | 10% | 0% | 0% | 4% | 0% | 0% | 0% | 0% | 0% | 0% |
| Fc1ccc(-c2nn3c(OCC(F)(F)F)cccc3c2-c2ccncc2)cc1 [GW514784] | 0% | 59% | 29% | 37% | 0% | 0% | 6% | 9% | 0% | 0% | 0% | 0% | 13% | 7% | 0% | 0% | 0% | 0% | 18% | 35% |
| c1ccc(-c2n[nH]cc2-c2ccnc3ccccc23)nc1 [GW271431] | 10% | 9% | 0% | 25% | 0% | 6% | 10% | 11% | 0% | 0% | 0% | 0% | 31% | 0% | 6% | 0% | 13% | 11% | 26% | 47% |
| O=C(c1ccc(-c2cc(-c3c[nH]nc3-c3ccccn3)ccn2)cc1)N1CCOCC1 [GW812171] | 0% | 11% | 0% | 0% | 0% | 0% | 0% | 16% | 0% | 5% | 54% | 0% | 0% | 0% | 4% | 0% | 0% | 0% | 0% | 0% |
| COc1ccc(S(=O)(=O)NC2CCN(c3cc(C)nc(Nc4cccc(C#N)c4)n3)CC2)cc1.O=C(O)C(F)(F)F [GSK1653539] | 14% | 0% | 0% | 0% | 0% | 0% | 13% | 0% | 0% | 0% | 4% | 0% | 23% | 12% | 0% | 0% | 21% | 0% | 33% | 12% |
| CCCCCc1nc2c(N)ncnc2n1CCCCC [SKF-97255] | 6% | 4% | 0% | 0% | 0% | 0% | 0% | 0% | 0% | 29% | 13% | 0% | 13% | 0% | 11% | 0% | 0% | 0% | 7% | 0% |
| O=c1cc(N2CCOCC2)nc2n(Cc3cccc(Cl)c3Cl)c(C3CC3)nn12 [GSK2358994] | 33% | 0% | 9% | 0% | 0% | 11% | 0% | 0% | 0% | 13% | 0% | 0% | 3% | 15% | 0% | 1% | 0% | 0% | 9% | 6% |
| CN(C(=O)c1ccc(-c2cc(-c3c[nH]nc3-c3ccccn3)ccn2)cc1)C1CCOCC1 [GW810083] | 0% | 38% | 16% | 0% | 0% | 4% | 11% | 7% | 0% | 1% | 2% | 0% | 0% | 14% | 4% | 0% | 0% | 0% | 0% | 41% |
| COc1ccc(COc2cc(-n3cnc4ccccc43)sc2C(N)=O)cc1 [GSK1024304] | 0% | 28% | 0% | 24% | 5% | 0% | 15% | 13% | 8% | 0% | 2% | 0% | 6% | 16% | 0% | 0% | 1% | 0% | 10% | 24% |
| CC(C)(C)n1cnc2c(N)ncnc21 [SKF-97359] | 0% | 37% | 17% | 22% | 0% | 0% | 10% | 15% | 4% | 8% | 0% | 0% | 45% | 0% | 0% | 0% | 0% | 0% | 8% | 7% |
| O=c1cc(N2CCOCC2)nc2n(Cc3cccc(F)c3)ccn12 [GSK2297430] | 0% | 0% | 0% | 0% | 15% | 6% | 14% | 0% | 0% | 6% | 0% | 0% | 24% | 9% | 6% | 0% | 14% | 1% | 32% | 42% |
| CCc1ccnc(/C=C/c2n[nH]c3cc(Sc4ccccc4C(=O)NC)ccc23)c1 | 35% | 2% | 0% | 21% | 0% | 5% | 0% | 9% | 0% | 0% | 0% | 14% | 0% | 0% | 84% | 87% | 83% | 11% | 86% | 100% |
| c1ccc(-c2cc(-c3c[nH]nc3-c3ccccn3)ccn2)cc1 [GW576604] | 0% | 0% | 16% | 52% | 8% | 0% | 0% | 3% | 0% | 0% | 0% | 6% | 13% | 0% | 0% | 0% | 0% | 67% | 9% | 46% |
| Cl.Oc1cccc(Nc2ccnc3cc(-c4ccncc4)ccc23)c1 [GW494601] | 86% | 0% | 40% | 38% | 0% | 0% | 2% | 26% | 0% | 0% | 21% | 0% | 23% | 0% | 59% | 0% | 12% | 12% | 98.1% | 94.4% |
| COc1cc2ncn(-c3cc(OCc4sccc4Cl)c(C(N)=O)s3)c2cc1OC [GSK448459] | 28% | 44% | 0% | 31% | 0% | 0% | 8% | 0% | 0% | 20% | 0% | 0% | 10% | 0% | 0% | 15% | 13% | 0% | 9% | 15% |
| CN1c2ccc(NCc3ccc(F)cc3)cc2-c2c(cnn2C)S1(=O)=O | 0% | 7% | 27% | 0% | 0% | 0% | 0% | 0% | 3% | 22% | 0% | – | 0% | 4% | 2% | 2% | 0% | 0% | 0% | 0% |
